The record followed here is PubChem BioAssay AID1645887 (National Center for Advancing Translational Sciences (NCATS), 2021).

SMILES strings stand for the structures. Where “and” joins values, the source holds several entries; their conditions need not be identical. Equal values may be shown once. Hit rate of the full screen: of about 16,000 compounds, about 40 (0.2%) were called active. Inconclusive results (about 1%) are left out. Calls follow the shape of the dose curve; as a rule, active = well fitted activation curve with a large enough effect; inconclusive = small, poorly fitted or top-dose-only effect, or another doubt; inactive = no such curve, though single readings can be large or run the other way. Many of the other results were omitted from the sample, so actives are more common in it than they were. Some compounds were tested as several samples or in several runs, with calls that do not always agree.
% is scaled to controls: 0 for no effect and ±100 for the full control effect; potency is read from the fitted curve at half-maximal effect.

Rap guanine nucleotide exchange factor 4 (Homo sapiens), sequence (Q8WZA2 whole entry, looked up): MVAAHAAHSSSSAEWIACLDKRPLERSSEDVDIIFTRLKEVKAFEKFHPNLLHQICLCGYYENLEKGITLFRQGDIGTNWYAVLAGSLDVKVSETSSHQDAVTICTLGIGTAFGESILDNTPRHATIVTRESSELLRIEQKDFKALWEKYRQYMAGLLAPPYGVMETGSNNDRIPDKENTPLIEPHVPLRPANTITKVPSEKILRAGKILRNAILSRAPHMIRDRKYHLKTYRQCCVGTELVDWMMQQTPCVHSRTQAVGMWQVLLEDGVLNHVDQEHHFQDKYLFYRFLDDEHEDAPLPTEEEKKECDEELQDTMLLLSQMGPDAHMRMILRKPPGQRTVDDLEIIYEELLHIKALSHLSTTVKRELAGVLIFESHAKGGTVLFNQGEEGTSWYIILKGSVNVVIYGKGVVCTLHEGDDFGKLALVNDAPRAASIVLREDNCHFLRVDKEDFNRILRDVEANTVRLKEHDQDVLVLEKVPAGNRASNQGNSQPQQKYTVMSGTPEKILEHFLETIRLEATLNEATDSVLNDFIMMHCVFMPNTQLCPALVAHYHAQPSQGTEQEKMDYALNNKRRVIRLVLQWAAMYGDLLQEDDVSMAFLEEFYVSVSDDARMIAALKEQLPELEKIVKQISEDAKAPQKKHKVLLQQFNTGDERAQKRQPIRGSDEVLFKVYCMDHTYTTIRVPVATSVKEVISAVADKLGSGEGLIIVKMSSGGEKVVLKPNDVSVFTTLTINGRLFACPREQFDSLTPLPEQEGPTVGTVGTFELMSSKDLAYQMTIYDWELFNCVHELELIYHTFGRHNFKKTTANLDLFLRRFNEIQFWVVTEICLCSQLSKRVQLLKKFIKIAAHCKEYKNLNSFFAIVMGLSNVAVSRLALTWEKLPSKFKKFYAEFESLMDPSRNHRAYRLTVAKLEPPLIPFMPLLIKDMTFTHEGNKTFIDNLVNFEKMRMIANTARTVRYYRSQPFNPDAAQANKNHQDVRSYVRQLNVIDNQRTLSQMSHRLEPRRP

The assay deals with Rap guanine nucleotide exchange factor 4 (Homo sapiens) (UniProt Q8WZA2). Nature of the assay: Validation qHTS for agonist of cAMP-regulated guanine nucleotide exchange factor 4 (EPAC2).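 As to activation: exchange makes BODIPY-GDP fluorescence drop when released from Rap1B; series mostly up to about 150 µM.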 Particulars: EPAC2 Rap1B BODIPY-GDP exchange, fluorescence; activation: active compounds read high. The source says:
Principle Investigator: Xiaodong Cheng Ph.D.
The University of Texas Medical Branch, […], TX
In multi-cellular eukaryotic organisms, the effects of cAMP are transduced by two ubiquitously-expressed intracellular cAMP receptors, the classic protein kinase A/cAMP-dependent protein kinase (PKA/cAPK) and the more recently discovered exchange protein directly activated by cAMP/cAMP-regulated guanine nucleotide exchange factor (EPAC/cAMP-GEF). Both PKA and EPAC are ubiquitously expressed in all tissues, and an increase in intracellular cAMP levels will lead to the activation of both PKA and EPAC. Therefore, careful dissections of the individual role and relative contribution of EPAC and PKA within the overall cAMP signaling in various model systems are critical for further elucidating the mechanism of cAMP signaling. To date no EPAC-specific antagonists and agonist, as well as isoform-specific agonists have been reported, and developing EPAC-specific pharmacological probes to determine the physiological functions that EPAC play in the overall cAMP-mediated signaling remains a major challenge within the research field. Furthermore, identified regulators of EPAC may lead to new mechanism-based therapeutic strategies specifically targeting the EPAC / cAMP-signaling components as EPAC has been implicated to play important roles in major human pathological conditions such as diabetes, heart disease, and cancer.
This qHTS will be used to screen the Molecular Libraries Small Molecule Repository (MLSMR) as a concentration-titration series using the NCGC unique quantitative screening (qHTS) platform to find activators for EPAC1. In addition, this assay will also be used as a counterscreen for the EPAC2 qHTS. This fluorescent based assay is developed and validated for EPAC1 that measures exchange using EPAC effector Rap1 complex with BODIPY-GDP, a GDP analog with a tethered fluorophores. Activators are identified by monitoring the change in fluorescence signal as the exchanged free BODIPY-GDP has a reduced fluorescence compared to Rap1-bound BODIPY-GDP. Increase in signal (activation) is the desired outcome for the EPAC1 agonist while no activity in this assay is desired for the EPAC2 agonist counterscreen.
[1] de Rooij, J., Zwartkruis, F. J., Verheijen, M. H., Cool, R. H., Nijman, S. M., Wittinghofer, A., and Bos, J.L. (1998) Nature 396, 474-477.
Briefly, three uL of reagents (100 nM EPAC2, 250 nM RAP1B-BODIPY-GDP, 50 uM GDP) were dispensed into a 1536-well Greiner black solid-bottom medium binding assay plate. Controls and test compounds (23 nL) were transferred to the plate via a Kalypsys pin tool equipped with a 1536-pin array. The plates were centrifuged at 1,000 rpm for 15 seconds followed by 5 minute incubation at room temperature. The assay plates were read at 5 minute intervals for 30 minutes in the ViewLux plate reader using 480nm excitation and 540nm emission filters. The results were normalized to the agonist positive control of 6.5 mM cAMP.
Consider `O=c1[nH]cc(N(CCCl)CCCl)c(=O)[nH]1`, for which the Potency is 100 µM (active). In the case of `C[C@H]1[C@@H]2Cc3ccc(O)cc3[C@@]1(C)CCN2C`, the activation was -8.04% (inactive). On the same count and under the same terms, the result for `O=C1/C(=C/c2ccc(N(CCCl)CCCl)cc2)Cc2ccccc21` reads -1.94% (inactive); that for `COc1ccc2c3c([nH]c2c1)C(C)=NCC3`, 23% (inactive) and -2.23% (inactive) and 8.55% (inactive).

For `c1cnc(N2CC3(CCNCC3)C2)nc1`, the activation was 2.58% (inactive). As for `CC(C)C[C@H](NC(=O)[C@H](Cc1ccccc1)NC(=O)CNC(=O)[C@H](CO)NC(=O)[C@@H](N)Cc1ccc(O)cc1)C(=O)N[C@H](C(=O)O)[C@H](C)O`, the activation is 9.65% (inactive). On the same count and under the same terms, as for `CN1CCC2(CC1)CCN(C(=O)c1ccco1)CC2`, the figure is 1.62% (inactive). Regarding `CC1(C)C(O)CC(=O)[C@]2(C)C1CC(=O)[C@]1(C)C2CC[C@@]2(C)C(c3ccoc3)OC(=O)C3O[C@@]321` (some centres not stated), the activation is -10.4% (inactive). Still for that read-out and setting: the result for `CCOC(=O)[C@]12Cc3c(cc(OC)c(OC)c3OC)[C@H]1N(Cc1ccccc1)C(=O)c1ccccc12` reads -19.3% (inactive). On the same count and under the same terms, as for `NC(N)=NCCCCCCCCCCN=C(N)N`, the figure is -12% (inactive) and 0.499% (inactive). `O=C1OC2(c3cc(Br)c(O)cc3Oc3c2cc(Br)c(O)[c]3[Hg])c2ccccc21` (configuration not stated): the Potency is 3.98 µM (active). Turning to `Cc1cc(O)ccc1Cl`, the activation is -10.1% (inactive) and -9.14% (inactive).

As for `COc1ccc2[nH]cc(CCN(C(C)C)C(C)C)c2c1`, the activation was -8.55% (inactive). Same read-out and setting: as for `[O]=[Cd]`, the figure is -0.16% (inactive); as for `COc1cc(C[C@@H](C)N)c(OC)cc1C`, -5.23% (inactive). Still for that read-out and setting: as for `CN1CCCC2(CCN(C(=O)c3ccco3)CC2)C1`, the figure is 0.865% (inactive); as for `CN1C2CC(OC(=O)C(CO)c3ccccc3)CC1C(O)C2` (configuration not stated), -0.713% (inactive). Consider `CC1=NCCc2c1[nH]c1cc(O)ccc21`, for which the Potency is 100 µM (active).

As for `CCN1C[C@]2(COC)CC[C@H](OC)[C@@]34C5C[C@@H]6[C@@H](OC)C[C@@]7(OCO[C@@]7([C@@H](O)C23)[C@@H]14)C5[C@H]6OC` (some centres not stated), the activation was -3.22% (inactive). For `CC1=NN=C(c2ccc(N)cc2)c2cc3c(cc2C1)OCO3`, the Potency was 89.1 µM (active) and the activation is -34.2% (inactive). On to `CC(C)(C)c1cc(O)ccc1O`, for which the Potency was 56.2 µM (active) and the activation is -17% (inactive). In the case of `Nc1ccc(N=Nc2ccccc2)cc1`, the activation was -19.5% (inactive). Same read-out and setting: the result for `C[C@]12CCC3C(CC[C@H]4C[C@H](O)CC[C@]34C)[C@@H]1CC[C@@H]2C(=O)CO` (some centres not stated) reads -7.64% (inactive); that for `O=S(=O)(O)c1cc(O)ccc1O`, -9.91% (inactive). On the same count and under the same terms, the result for `NCC(O)c1cccc(O)c1` (configuration not stated) reads -5.63% (inactive).
